Source: PubChem BioAssay
Hits are enriched below; roughly 10% of the tested compounds scored in any of these assays.
IMPase inh – IMPase inhibition in cells | P97697 | CHO-M1 cells, IP1 accumulation, HTRF TR-FRET ratio | inhibition (IP1 accumulation), % at 46.1 µM | 120,000 tested, under 10 active | AID 901; active means well fitted curve in the direction sought with a large enough effect in the signal ratio, not every such curve was filed as active; inconclusive means small, poorly fitted or top-dose-only effect, or a change in a side signal; inactive means no such curve, though single readings can be large or run the other way; the % refers to the signal ratio;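 further: cells stimulated with carbachol in lithium chloride buffer; plate controls were DMSO basal wells for no effect and reference inhibitor wells for full effect; higher means more IMPase inhibition seen as more IP1 and lower FRET ratio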
Target sequence (P97697 whole entry, looked up): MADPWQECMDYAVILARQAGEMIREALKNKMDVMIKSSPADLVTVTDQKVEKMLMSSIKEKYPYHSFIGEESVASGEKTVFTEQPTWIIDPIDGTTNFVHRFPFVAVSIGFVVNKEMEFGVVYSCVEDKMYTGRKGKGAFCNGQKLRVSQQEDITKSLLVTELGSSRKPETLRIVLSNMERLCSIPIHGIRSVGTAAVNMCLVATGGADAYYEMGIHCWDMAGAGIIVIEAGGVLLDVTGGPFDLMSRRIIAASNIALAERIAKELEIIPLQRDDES
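Carbachol-driven Gq signalling in CHO-M1 cells (2000/well) generates IP1. Compounds that block IMPase raise IP1 and so reduce the FRET signal from Eu-anti-IP1 and d2-IP1 after a 10 min room-temperature lysis.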
PNC assembly inh – inhibitors of perinucleolar compartment assembly; PC3M PTB-GFP, PNC prevalence imaging, 16 h; active compounds read low; activity change (PNC), negative = inhibition, % at 10 µM; 3.1% of 140,000 active; AID 2417;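 active means readout at or below -70, meaning at least 70% loss of cells showing the perinucleolar compartment, a nuclear body marking cancer cells; inconclusive means readout between -30 and a set limit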;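 further: plate controls were DMSO wells for no effect and camptothecin positive control wells for full effect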
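Compounds are pinned in duplicate onto adhered PC3M cells stably expressing GFP-tagged PTB and incubated 16 h at 37 C. Cells are then fixed, nuclei stained with Hoechst, and PNC-positive cells counted.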
HPGD block – inhibitors of human 15-hydroxyprostaglandin dehydrogenase (HPGD). P15428. purified HPGD, NADH fluorescence kinetic, PGE2 substrate. Potency, µM, inactives show top-dose activity change, negative = inhibition, most hits filed as inhibitors. 4.3% of 150,000 active. AID 894; further: potency means the concentration at half of the fitted maximal effect
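20 nM HPGD preincubated 15 min at room temperature with compound in 50 mM Tris-HCl pH 8, 0.01% Tween 20. Started with 1 mM NAD+ and 30 uM prostaglandin E2; NADH fluorescence (360/450 nm) read 5 times over 30-s intervals, last minus first.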
LMNA splice mod – changes lamin A minigene splicing in HeLa cells. Potency, µM (series often up to 46.1 µM), for the others: top-dose ratio change, negative = inhibition, hits mostly inhibitors. 0.01% of 200,000 active. HeLa LMNA splicing GFP/RFP minigene ratio, 48 h. AID 1487; active means well fitted inhibition curve with a large enough effect in the signal ratio, with a control signal flat, not every such curve was filed as active; inconclusive means small, poorly fitted or top-dose-only effect, or effect the other way, or a change in a side signal; the % refers to the signal ratio; further: potency means the concentration at half of the fitted maximal effect
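Read-out is the ratio of GFP to DsRed2 object intensity, acquired by 488 nm laser-scanning cytometry on HeLa lamin A-EGFP minigene reporter cells. Compound incubation 48 hrs at 37 °C in Opti-MEM with 2% FBS; DMSO 0.5% final.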
KinaseGlo FLuc – blocks Kinase-Glo luciferase, a counter-screen artifact. Q27757. Kinase-Glo luciferase, ATP luminescence, 8 min. 0.28% of 200,000 active. Potency, µM (series often up to 38.3 µM), for inactives: top-dose activity change, negative = inhibition, most hits filed as inhibitors. AID 1379; active means well fitted inhibition curve with a large enough effect; inconclusive means small, poorly fitted or top-dose-only effect; further: potency means the concentration at half of the fitted maximal effect; nearly all actives have a fitted effect of over 60% in size
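Recombinant Kinase-Glo luciferase, 10 uM ATP (linear range), luciferin; imidazole pH 7.2 / KCl / MgCl2 / Tween / BSA buffer; 8 min RT; luminescence.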
ALDH1A1 block – inhibitors of human aldehyde dehydrogenase 1A1. P00352. Purified ALDH1A1, NADH fluorescence, propionaldehyde substrate. Potency, µM (highest dose often 75.3 µM), inactives show at the highest dose activity, negative = inhibition, actives largely listed as inhibitors. 7.3% of 220,000 active;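 further: potency means the concentration at half of the fitted maximal effect; plate controls were no enzyme wells and a reference inhibitor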
* hit, by the source's call; [ ] = dose if it differs, or a comment. Unless noted, the call rests on the fitted dose curve; in most records, active means well fitted inhibition curve with a large enough effect (not every such curve was filed as active); inconclusive means small, poorly fitted or top-dose-only effect, or another doubt; inactive means no such curve, though single readings can be large or run the other way. Unless noted, on the % scale 0 is the no-effect control and ±100 the full control effect.

For Cc1nc(N2CCN(C(=O)c3ccco3)CC2)c2c3c(sc2n1)CCC3 the results were IMPase inh 2, PNC assembly inh -6, HPGD block 28µM*, LMNA splice mod inconclusive, KinaseGlo FLuc -6% and ALDH1A1 block inconclusive.
CS(=O)(=O)N(CC(=O)NCCSc1ccccc1)c1cc(C(F)(F)F)ccc1Cl was read as IMPase inh 13.
CC1(C)CC(=O)C(N=Nc2cc(C(F)(F)F)ccc2Cl)=C(O)C1 was read as LMNA splice mod 1%[46 µM], KinaseGlo FLuc -1% and ALDH1A1 block 1.4µM*.
For Cc1ccc(C(=O)NC2(C(F)(F)F)C(=O)Nc3c2c(=O)[nH]c(=O)n3CCc2ccccc2)cc1 (stereo not given) the results were IMPase inh 3.
`CCC(=O)Nc1cc(-c2nn3c(C)nnc3s2)ccc1C` gave IMPase inh 4, PNC assembly inh -4, HPGD block 1%, LMNA splice mod inconclusive, KinaseGlo FLuc -1% and ALDH1A1 block 12%.
CCN1CCN(CC(=O)Nc2ccc(Cl)c(S(=O)(=O)N(C)C)c2)CC1 was read as KinaseGlo FLuc 4% and ALDH1A1 block 3.5µM*.
For CCc1nnc(NC(=O)C2CCN(S(=O)(=O)Cc3ccccc3)CC2)s1 the results were IMPase inh -7, PNC assembly inh -100*, HPGD block -8%, LMNA splice mod -11%, KinaseGlo FLuc 1% and ALDH1A1 block -1%.
`O=C(Nc1nc2ccc(F)cc2s1)c1ccccn1` gave KinaseGlo FLuc 11µM* and ALDH1A1 block -1%.
Screening COc1ccc(-c2cc(=O)c3c(O)cc(O[C@H]4OC(COC5OC(C)C(O)C(O)[C@H]5O)C(O)C(O)C4O)cc3o2)cc1O (stereo not given in full) returned HPGD block -19%, KinaseGlo FLuc -8% and ALDH1A1 block inconclusive.
COc1ccc(N2C(=O)S[C@@H]3CS(=O)(=O)C[C@@H]32)cc1 was read as PNC assembly inh -113*, HPGD block -13%, LMNA splice mod -7%, KinaseGlo FLuc -1% and ALDH1A1 block 13%.
`CN(/C=C1/C(=O)CNC1=O)CCO` gave LMNA splice mod 3%[46 µM], KinaseGlo FLuc -1% and ALDH1A1 block -15%.
CS/C(=N\S(=O)(=O)c1ccc(Cl)cc1)c1ccccc1 was read as IMPase inh 5, PNC assembly inh 0, HPGD block -20%, LMNA splice mod -8%, KinaseGlo FLuc 8% and ALDH1A1 block -1%.
Screening Cc1oc2ncn(CC(C)C)c(=O)c2c1C(=O)Nc1cc(F)ccc1F returned LMNA splice mod -5%[46 µM].
Clc1ccc(N=c2ssnc2Cl)nc1 was read as KinaseGlo FLuc -3% and ALDH1A1 block -3%.
For O=C(NC(=S)Nc1ccc(CN2CCOCC2)cc1)c1ccc([N+](=O)[O-])cc1 the results were IMPase inh 3, PNC assembly inh inconclusive, HPGD block -17%, LMNA splice mod -14%, KinaseGlo FLuc 2% and ALDH1A1 block inconclusive.
CCOc1ccc(/C=C(\C#N)C(=O)NCC2CCCO2)cc1OCC (stereo not given) was read as PNC assembly inh 26, HPGD block -24%, LMNA splice mod -28%, KinaseGlo FLuc 1% and ALDH1A1 block 28µM*.
